Compound activity: PubChem, National Center for Advancing Translational Sciences (NCATS)
Lamin A splicing: qHTS Assay for Modulators of Lamin A Splicing; AID 1487, 2009; HeLa LMNA splicing GFP/RFP minigene ratio, 48 h; Potency, µM (series often up to 46.1 µM), hits mostly inhibitors; 0.01% of 200,000 active; active = well fitted inhibition curve with a large enough effect in the signal ratio, with a control signal flat, not every such curve was filed as active; inconclusive = small, poorly fitted or top-dose-only effect, or effect the other way, or a change in a side signal; the % refers to the signal ratio
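S3 HeLa stable clones carrying a lamin A-EGFP splicing minigene plus DsRed2 were seeded at 600 cells/well in Opti-MEM with 2% FBS, pin-dosed and incubated 48 h at 37°C. Acumen cytometry (488 nm) gave the GFP/RFP total-intensity ratio.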
HttQ103 aggreg: qHTS Multiplex Assay to Identify Dual Action Probes in a Cell Model of Huntington: Aggregate Formation (GFP) | 1.1% of 220,000 active | Potency, µM (series often up to 46.1 µM), usual class: inhibitors | AID 1688, 2009 | PC12 HttQ103-GFP aggregates, Acumen cytometry, 40 h; also: nearly all actives have a fitted effect of over 60% in size
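PC12 cells stably carrying ecdysone-inducible HTT exon 1 Q103–GFP were induced with tebufenozide (100 nM final) and treated with library compounds in titration. GFP aggregates in lysates were counted by laser scanning cytometry.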
IMPase inh: qHTS Assay for Identifying the Cell-Membrane Permeable IMPase Inhibitors. Inositol monophosphatase 1 (Rattus norvegicus), P97697. CHO-M1 cells, IP1 accumulation, HTRF TR-FRET ratio. inhibition (IP1 accumulation), % at 46.1 µM. 120,000 tested, under 10 active. AID 901, 2007; active = well fitted curve in the direction sought with a large enough effect in the signal ratio, not every such curve was filed as active; inconclusive = small, poorly fitted or top-dose-only effect, or a change in a side signal; inactive = no such curve, though single readings can be large or run the other way; the % refers to the signal ratio;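 also: cells stimulated with carbachol in lithium chloride buffer; higher means more IMPase inhibition seen as more IP1 and lower FRET ratio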
Target sequence (P97697 whole entry, looked up): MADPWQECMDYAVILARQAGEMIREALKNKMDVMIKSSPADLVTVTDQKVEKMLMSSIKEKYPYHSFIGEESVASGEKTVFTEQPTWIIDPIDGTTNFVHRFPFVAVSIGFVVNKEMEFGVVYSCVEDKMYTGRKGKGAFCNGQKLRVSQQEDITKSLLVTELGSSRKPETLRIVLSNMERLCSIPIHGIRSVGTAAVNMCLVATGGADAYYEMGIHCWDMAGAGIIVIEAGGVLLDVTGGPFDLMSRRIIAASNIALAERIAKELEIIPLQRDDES
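The IP-One HTRF competitive assay in carbachol-stimulated CHO-M1 cells quantifies cellular IP1. Compounds spanned up to 46 uM final, and activity is expressed as AC50 from concentration-response fits of the ratio and donor data.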
IMPase Li inh: qHTS Assay for Identifying the Cell-Membrane Permeable IMPase Inhibitors: Potentiation with Lithium | CHO-M1 cells, IP1 TR-FRET (IP-One), carbachol + lithium | Potency, µM (top dose mostly 59.4 µM), hits mostly inhibitors | 0.35% of 210,000 active | AID 1457, 2008;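 also: IP1 builds up when IMPase is blocked and the TR-FRET signal falls; nearly all actives have a fitted effect of over 50% in size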
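CHO-M1, 2000 cells/well, 16–30 h culture; cpd + low Li+, 30 min 37C; lysis with d2-IP1/Eu-anti-IP1 Ab, 10 min RT; TR-FRET 665/620 ratio and 620 channel; AC50 via Hill.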
HTT cytoprotect: qHTS Multiplex Assay to Identify Dual Action Probes in a Cell Model of Huntington: Cytoprotection (ATP). Potency, µM (doses to about 56.4 µM), most hits filed as activators. PC12 HTT-Q103 induced, cytoprotection, ATP luminescence, 40 h. 0.14% of 230,000 active; also: nearly all actives have a fitted effect of over 45% in size
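Readout: ATPlite luminescence (ATP level). Model: stable PC12, inducible Htt exon1 Q103-GFP. Inducer: tebufenozide, 100 nM final. Compounds: dose series. No G418 in medium.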
NPSR antag: qHTS Assay for Antagonists of the Neuropeptide S Receptor: cAMP Signal Transduction. Q6W5P4. CHO-NPSR cells, cAMP TR-FRET, antagonist mode. Potency, µM (titrated, usually from 38.3 µM), most hits filed as inhibitors. 1% of 220,000 active. AID 1461, 2008; also: nearly all actives have a fitted effect of over 50% in size
Target sequence (Q6W5P4 whole entry, looked up): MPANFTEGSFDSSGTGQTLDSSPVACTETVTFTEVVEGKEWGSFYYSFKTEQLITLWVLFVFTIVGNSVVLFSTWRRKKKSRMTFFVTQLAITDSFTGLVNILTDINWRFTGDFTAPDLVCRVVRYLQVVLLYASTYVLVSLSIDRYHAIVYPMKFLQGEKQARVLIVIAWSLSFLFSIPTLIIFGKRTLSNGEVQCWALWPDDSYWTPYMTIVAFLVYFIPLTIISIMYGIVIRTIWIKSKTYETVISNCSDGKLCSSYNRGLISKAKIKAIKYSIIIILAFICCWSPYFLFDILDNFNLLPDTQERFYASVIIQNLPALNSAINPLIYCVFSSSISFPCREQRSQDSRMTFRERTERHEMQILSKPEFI
Large screens that a line does not name were inactive; ! = a repeat was not active. In the library only some 1.6% were active in any assay of this set; here they are far more common. Unless noted, calls follow the shape of the dose curve; as a rule, active = well fitted curve in the direction sought with a large enough effect; inconclusive = small, poorly fitted or top-dose-only effect, or another doubt; inactive = no such curve, though single readings can be large; an effect the other way counts as inactive or inconclusive.

O=C(NCCC1=CCCCC1)c1coc(=O)c(Br)c1	Lamin A splicing inconclusive, HttQ103 aggreg inconclusive, IMPase Li inh 28µM
Cc1c2oc3c(C)ccc(C(=O)NC4C(=O)NC(C(C)C)C(=O)N5CCCC5C(=O)N(C)CC(=O)N(C)C(C(C)C)C(=O)OC4C)c3nc-2c(C(=O)NC2C(=O)NC(C(C)C)C(=O)N3CCCC3C(=O)N(C)CC(=O)N(C)C(C(C)C)C(=O)OC2C)c(N)c1=O (stereo not given)	none (no result: Lamin A splicing, HttQ103 aggreg, IMPase inh, NPSR antag)
CO[C@H]1COC(=O)[C@H](C)NC(=O)[C@@H](C)COC(=O)C/C=C\[C@@H]1C	none (no result: Lamin A splicing, HttQ103 aggreg, IMPase inh, IMPase Li inh, NPSR antag)
FC(F)(F)c1ccc(C2[C@H]3CN(CC4CCCCC4)[C@H](c4ccccc4)C34CC2(c2ccccc2)C4)cc1 (stereo not given in full)	none (no result: Lamin A splicing, HttQ103 aggreg, IMPase inh, NPSR antag)
O=C(O)/C=C/C(=O)NC1CCCCC1	HttQ103 aggreg 3.55µM (no result: IMPase inh)
O=C(O)CCNCC(=O)O	none (no result: Lamin A splicing, HttQ103 aggreg, IMPase inh, NPSR antag)
COc1cccc(/C=N/NC(=O)c2cc(-c3cccn3C)n[nH]2)c1O	Lamin A splicing inconclusive, HttQ103 aggreg 1.8µM (no result: IMPase inh)
CC(C)Nc1nnc(SCC(=O)c2c(N)n(Cc3ccccc3)c(=O)n(C)c2=O)s1	HttQ103 aggreg 0.112µM
COCc1ccc([C@@H]2C[C@H]3CN(Cc4ccccc4C)C(=O)[C@]34CCCN24)o1	HttQ103 aggreg 4.47µM (no result: Lamin A splicing, IMPase inh)
CN(CCc1ccccn1)C(=S)NC(=O)c1ccco1	none (no result: IMPase inh)
COC(C(=O)C(O)C(C)O)C1Cc2cc3cc(OC4CC(OC5CC(O)C(O)C(C)O5)C(O)C(C)O4)c(C)c(O)c3c(O)c2C(=O)C1OC1CC(OC2CC(OC3CC(C)(O)C(O)C(C)O3)C(O)C(C)O2)C(O)C(C)O1 (stereo not given)	HttQ103 aggreg 0.22µM (no result: Lamin A splicing, IMPase inh, IMPase Li inh, NPSR antag)
O=C(N/N=C/c1ccccc1Cl)c1n[nH]c2c1CCCC2	HttQ103 aggreg 12.6µM (no result: IMPase inh)
CSc1nnc(NC(=O)CCc2ccccc2)s1	IMPase Li inh 28.2µM
COc1ccccc1CCNC(=O)C(C)Sc1nc(-c2ccccc2)cc(C(F)(F)F)n1 (stereo not given)	none (no result: Lamin A splicing, HttQ103 aggreg, IMPase Li inh, HTT cytoprotect, NPSR antag)
CCOC(=O)c1ccc(N=c2sc(C(=O)OC)cc(=O)n2CCCN2CCOCC2)cc1	Lamin A splicing inconclusive, NPSR antag 12.6µM!
COc1cccc(CN(C(=O)Cc2c[nH]c3ccccc23)C(C(=O)NC2CCCCC2)c2ccc(C)o2)c1 (stereo not given)	Lamin A splicing inconclusive, HttQ103 aggreg 13µM
CC(=O)Nc1ccc(SCC(=O)c2c(N)n(Cc3ccccc3)c(=O)n(C)c2=O)cc1	none (no result: Lamin A splicing, IMPase inh, IMPase Li inh)
O=C1CC(c2ccc3c(c2)OCO3)c2cc(O)ccc2O1 (stereo not given)	none (no result: Lamin A splicing, HttQ103 aggreg, IMPase inh, NPSR antag)
COc1ccc(C(=O)COC(=O)CNS(=O)(=O)c2ccc(C)cc2)cc1	HttQ103 aggreg 25.1µM
Cc1ccc(N=N/C(=C\O)C(=O)c2ccncc2)cc1	Lamin A splicing inconclusive, NPSR antag 10µM
OC[C@@H]1NC[C@@H](O)[C@H]1O	none (no result: Lamin A splicing, HttQ103 aggreg, IMPase Li inh, NPSR antag)
Cc1nc2ccc(NS(=O)(=O)c3c(C)c(C)cc(C)c3C)cc2s1	Lamin A splicing inconclusive, HttQ103 aggreg 12.6µM
N=c1n(Cc2ccc(Cl)cc2)c2ccccc2n1CC(O)COc1ccccc1 (stereo not given)	Lamin A splicing inconclusive, HttQ103 aggreg 14µM, NPSR antag inconclusive (no result: IMPase inh)
CSc1nc2c([nH]c3ccccc32)c(=O)n1-c1ccc(C)cc1	none (no result: HttQ103 aggreg, IMPase inh, IMPase Li inh, HTT cytoprotect, NPSR antag)
Cc1ccccc1-n1c(SCC(=O)NC(N)=O)nc2sc(-c3ccccc3)cc2c1=O	IMPase Li inh 11µM (no result: IMPase inh)
Cc1ccc(F)c([C@H]2[C@H]3C=CC[C@@H](C)[C@@H]3C(=O)N2Cc2ccccc2)c1	NPSR antag inconclusive (no result: Lamin A splicing, IMPase inh, IMPase Li inh)
O=S(=O)(c1ccc(Cl)c(Cl)c1)c1snnc1-c1ccccc1	Lamin A splicing inconclusive, HttQ103 aggreg inconclusive, NPSR antag inconclusive
CCc1c(O)nc(SCC(=O)Nc2ccccc2)n(-c2ccccc2)c1=O	none (no result: IMPase Li inh)
CO[C@H]1COC(=O)C/C=C\[C@@H](C)COC(=O)[C@@H](CCSC)NC(=O)C/C=C\[C@@H]1C	none (no result: Lamin A splicing, HttQ103 aggreg, IMPase inh, IMPase Li inh, NPSR antag)
O=C(c1nnsc1S(=O)(=O)c1ccc(Cl)cc1)N1CCOCC1	Lamin A splicing inconclusive, HttQ103 aggreg 13µM (no result: IMPase inh)
O=c1[nH]c(SCc2ccccc2Cl)nc2c1CCC2	none
Cc1cc(C(=O)OCC(=O)c2ccc(Br)s2)no1	IMPase inh inconclusive, IMPase Li inh 6.31µM, NPSR antag inconclusive
O=C(OCC(=O)N1CCN(C(=O)c2ccco2)CC1)c1cc(-c2ccco2)nc2ccccc12	none
C[N+](C)(C)C(C1=CCCC1=O)c1ccccc1 (stereo not given)	none (no result: Lamin A splicing, HttQ103 aggreg, IMPase inh, HTT cytoprotect, NPSR antag)
Cc1cc(Br)ccc1NC(=O)C(Cc1ccccc1)NS(=O)(=O)c1ccc(Br)s1 (stereo not given)	none (no result: Lamin A splicing, HttQ103 aggreg, IMPase Li inh, HTT cytoprotect, NPSR antag)
COc1ccc(OCc2ccc(-c3nc(C#N)c(N4CCN(c5cccc(Cl)c5)CC4)o3)o2)cc1	none (no result: HttQ103 aggreg, IMPase inh, IMPase Li inh, HTT cytoprotect, NPSR antag)
CCc1c(O)nc(SCC(=O)Nc2ccc(C)cc2)n(C2CCCCC2)c1=O	Lamin A splicing inconclusive, HttQ103 aggreg 11µM, NPSR antag inconclusive
C=C/C(=C\C)C[C@@H](CC(=O)N[C@@H](CCC(=O)O)CC(=O)O)NC(=O)[C@@H]1CNCC[C@H]1NC(=O)C[C@@H](NC(=O)C[C@H](Cc1ccccc1)NC(=O)[C@@H]1CCCC[C@H]1N)C(C)C	none (no result: Lamin A splicing, HttQ103 aggreg, IMPase inh, NPSR antag)
